The source of these data is PMC4336329 (PLoS ONE, 2015).

The campaign covered roughly 310,000 compounds. About 14,000 (4.5%) showed an effect of 50% or more. Effects have a minus sign here. The sample as a whole holds a higher share of strong results than the screen did.
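Note: peak tail current of the secondary pulse compared with the same well before compound.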

In the experiment the target is human ether-à-go-go-related gene (hERG) potassium channel (human, UniProt Q12809). Briefly: primary screen, population patch clamp on CHO cells stably expressing hERG; higher = less effect of the substance.
Chain of human ether-à-go-go-related gene (hERG) potassium channel (Q12809 whole entry, looked up): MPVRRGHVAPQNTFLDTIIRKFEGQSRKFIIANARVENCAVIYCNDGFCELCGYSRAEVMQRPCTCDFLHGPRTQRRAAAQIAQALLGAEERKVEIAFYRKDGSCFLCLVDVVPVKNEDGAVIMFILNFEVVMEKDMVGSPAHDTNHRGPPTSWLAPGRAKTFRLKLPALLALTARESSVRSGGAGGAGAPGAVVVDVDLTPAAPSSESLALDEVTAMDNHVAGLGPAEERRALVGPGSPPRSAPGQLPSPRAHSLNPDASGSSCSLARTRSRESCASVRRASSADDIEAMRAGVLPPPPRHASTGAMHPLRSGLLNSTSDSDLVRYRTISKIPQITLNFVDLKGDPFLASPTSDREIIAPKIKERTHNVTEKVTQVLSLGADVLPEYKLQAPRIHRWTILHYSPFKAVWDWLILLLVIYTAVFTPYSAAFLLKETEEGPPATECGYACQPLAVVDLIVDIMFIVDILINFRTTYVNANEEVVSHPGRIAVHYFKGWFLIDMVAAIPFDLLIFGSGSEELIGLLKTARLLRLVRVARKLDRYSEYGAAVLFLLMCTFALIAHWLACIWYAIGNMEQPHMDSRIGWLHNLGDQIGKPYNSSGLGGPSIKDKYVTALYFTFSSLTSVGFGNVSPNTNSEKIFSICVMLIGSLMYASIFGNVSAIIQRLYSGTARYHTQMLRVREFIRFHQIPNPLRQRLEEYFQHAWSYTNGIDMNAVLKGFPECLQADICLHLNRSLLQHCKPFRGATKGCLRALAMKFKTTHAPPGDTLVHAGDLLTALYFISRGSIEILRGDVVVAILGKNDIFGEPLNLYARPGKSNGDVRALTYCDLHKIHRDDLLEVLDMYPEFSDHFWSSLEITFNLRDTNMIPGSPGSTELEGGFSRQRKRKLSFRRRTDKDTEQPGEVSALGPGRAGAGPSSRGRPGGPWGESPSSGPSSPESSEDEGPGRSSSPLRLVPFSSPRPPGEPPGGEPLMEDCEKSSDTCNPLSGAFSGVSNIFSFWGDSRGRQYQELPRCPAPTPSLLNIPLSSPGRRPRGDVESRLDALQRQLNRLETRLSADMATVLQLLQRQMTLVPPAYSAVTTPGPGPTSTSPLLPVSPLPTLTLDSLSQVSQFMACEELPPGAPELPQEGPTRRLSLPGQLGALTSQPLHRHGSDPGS
For the compound `CC(C(=O)N(C)C1CCCCC1)N1CCC(C(N)=O)CC1` (stereo not drawn), the “hERG current change (%, negative = inhibition) at 10uM” value was found to be 25%.

With `O=C(O)C(Cc1c[nH]c2ccccc12)N1C(=O)c2ccccc2C1=O` (stereo not drawn), the “hERG current change (%, negative = inhibition) at 10uM” value is -2.61%.

For `COc1cc(/C=N/NC(=O)c2ccc(O)cc2)ccc1OCC(=O)Nc1cccc([N+](=O)[O-])c1`, the “hERG current change (%, negative = inhibition) at 10uM” value is reported as 10.3%.

In the case of `Cn1c(SCC(=O)O)nc2sc3c(c2c1=O)CCC3`, the “hERG current change (%, negative = inhibition) at 10uM” value came out at 30.3%.

As for `CC(C)(C)SCCNC(=O)c1ccc(Cl)c(S(=O)(=O)N2CCOCC2)c1`, the “hERG current change (%, negative = inhibition) at 10uM” value is listed as -6.74%.

For the compound `CC(=O)Nc1cccc(NC(=O)CSc2ccc(-c3ccco3)nn2)c1`, the “hERG current change (%, negative = inhibition) at 10uM” value was 0.763%.

For the compound `O=C(Nc1ccncc1)c1cccc(S(=O)(=O)N2CCCC2)c1`, the “hERG current change (%, negative = inhibition) at 10uM” value was -60.7%.

With `Cc1ccc(NCc2nnc(SCC(=O)Nc3cccc(O)c3)n2CC2CCCO2)c(C)c1` (stereo not drawn), the “hERG current change (%, negative = inhibition) at 10uM” value is given as -68.2%.

Consider `COc1c(C=O)cc2c3c1CCCN3CCC2`, for which the “hERG current change (%, negative = inhibition) at 10uM” value is 23.3%.

As to `Cc1oc2c(C)c3oc(=O)c(CCC(=O)NCCCN4CCOCC4)c(C)c3cc2c1C`, the “hERG current change (%, negative = inhibition) at 10uM” value is listed as -6.99%.

`CCOC(=O)C1CCCN(Cc2cc(OC)c(O)c(OC)c2)C1` (stereo not drawn): the “hERG current change (%, negative = inhibition) at 10uM” value is -2.31%.

`Cc1ccc(OCCNC(=O)c2ccccc2O)cc1`: the “hERG current change (%, negative = inhibition) at 10uM” value is 8.04%.

On to `Cc1ccccc1NC(=O)CCN1CCN(C)CC1`, for which the “hERG current change (%, negative = inhibition) at 10uM” value came to 19.4%.

As to `Fc1cccc(Cc2noc(CN3CCOCC3)n2)c1`, the “hERG current change (%, negative = inhibition) at 10uM” value amounted to 11.4%.

As for `Cc1ccc(C)c(S(=O)(=O)N2CCCC2CNC(=O)C(=O)NC2CC2)c1` (stereo not drawn), the “hERG current change (%, negative = inhibition) at 10uM” value was -0.659%.

With `COC(=O)c1ccc(CN2CCCC(CCC(=O)NCc3ccc(C)o3)C2)cc1` (stereo not drawn), the “hERG current change (%, negative = inhibition) at 10uM” value was -67.5%.

As to `CCN(CC)C(=O)c1cn(-c2cccc(OC)c2)c(=O)c2ccccc12`, the “hERG current change (%, negative = inhibition) at 10uM” value is reported as 9.66%.

In the case of `CC(C)NC(=O)CSc1nc(N)c(NC(=O)c2ccco2)c(=O)[nH]1`, the “hERG current change (%, negative = inhibition) at 10uM” value stood at 14.7%.

Consider `O=C(c1ccc2nc(N3CCOCC3)sc2c1)N1CCC(Cc2ccccc2)CC1`, for which the “hERG current change (%, negative = inhibition) at 10uM” value is reported as -63.2%.

With `CC(C)(C)NCC(O)COc1cccc2[nH]c(=O)[nH]c12.Cl` (stereo not drawn), the “hERG current change (%, negative = inhibition) at 10uM” value is on record as 7.11%.

In the case of `COc1ccccc1Oc1ccc(S(=O)(=O)N2CCN(C)CC2)cc1`, the “hERG current change (%, negative = inhibition) at 10uM” value worked out at -1.98%.
